Out of some 69,000 compounds screened, about 8,600 (12%) showed an effect of 50% or more. The entries come from a sample that favours strong results as a whole.

This is an account of results in ChEMBL document CHEMBL4513216, “Probing the Open Global Health Chemical Diversity Library for Multistage-Active Starting Points for Next-Generation Antimalarials” (ACS Infect Dis, 2020).

The subject of this experiment is Plasmodium berghei. The experiment is described as follows: Screen against P. berghei liver stage (PbLuc), transformed with Luciferase, at 10uM. In kind it is functional, HepG2. The following applies: tested at 10 uM.
For the compound `O=C1CO[C@@H]2CN(CC3CCOCC3)C[C@H]2N1CC1CC1`, the INHIBITION was 37.5%.

In the case of `Cc1cccc2c(CCNS(=O)(=O)C3CCOC3)c[nH]c12` (stereo not drawn), the INHIBITION worked out at 39.2%. As for `O=C(O)C1(Cc2cccc(-c3ccc(F)cc3)c2)CCOCC1`, the figure is -22.6%; as for `COC(=O)Cn1c(=O)cc(C(F)F)c2c(C)nn(CC(F)F)c21`, -12.975%.

Regarding `CCn1ccnc1CN1CCN(C(C)C(=O)N2CCCCCC2)CC1` (stereo not drawn), the INHIBITION is 30.6%. Turning to `Cc1csc(CNC(=O)CCCc2cccs2)n1`, the INHIBITION is listed as 3.48%. Regarding `CCCc1nc(CN(CCO)Cc2cc(Br)ccc2F)no1`, the INHIBITION is given as 39.4%. As for `Cc1ccc(-c2noc(C3CCN3C(=O)c3ccn(C)n3)n2)s1` (stereo not drawn), the figure is 23.95%; as for `CCCC1(CO)CCCN(Cc2nccs2)C1` (stereo not drawn), 81.6%. As for `CC(C)N1[C@H](Cn2cncn2)C[C@@H]2CN(Cc3cccs3)CC[C@@H]21`, the figure is 57.5%; as for `CCC(NC(=O)c1nn(C)cc1C(=O)O)c1ccc(C)cc1C` (stereo not drawn), 32.3%. Turning to `Nc1nccnc1C1CN(C(=O)COc2cccnc2)CCO1` (stereo not drawn), the INHIBITION amounted to -50.3%.

On to `Cc1cc(CNc2ccccc2N2CCCCC2)no1`, for which the INHIBITION is on record as 28.6%. As for `Cc1nn(C)cc1C(=O)N1CCCC(n2nnc3cc(F)ccc32)C1` (stereo not drawn), the figure is -3.31%. As for `OC1(Cn2ccc3ncccc32)CCN(Cc2cccs2)CC1`, the figure is 64.1%. As for `CNc1nc2c(s1)C(=O)CN(C(=O)[C@@H](N)Cc1cccc(OC)c1)C2`, the figure is 45.6%; as for `CC(C)Oc1ncccc1CNC(=O)N1CCSCC1`, 9.14%; as for `Cc1ccc(OCc2nc(CNCC3CN(C)CCO3)cs2)cc1` (stereo not drawn), -45.6%. Regarding `Cc1ccc(OCCN(C)C(=O)CCCN2CCCC2=O)c(C)c1`, the INHIBITION is on record as -12.6%.

Turning to `CO[C@H]1CO[C@@]2(CCCN(C(=O)N(C)C)C2)C1`, the INHIBITION is on record as 35.8%.

As for `CCO[C@H]1CN(C)C[C@@H]1NC(=O)c1cc(C)nc2c(C)cccc12`, the INHIBITION worked out at 24.3%. Then `CCC(CO)NCc1ccc(-c2ccccc2F)o1` (stereo not drawn), with 73.5%; and `CC(=O)OC1CN(c2nc3c(C(F)(F)F)cccc3s2)C1`, with -107%; and `NC(=O)C(NC(=O)COC1CCCC1)c1ccccc1` (stereo not drawn), with 45.3%. Then `CN(C)CC1CN(C(=O)CCc2ccccc2)Cc2nccn2C1` (stereo not drawn), with -41.8%.

Turning to `N#Cc1cc2c(nc1SCc1cc(O)nc(O)n1)CCCC2`, the INHIBITION was 32.3%. As to `O=c1c2c[nH]c(N3CCCCC3)nc-2cn1-c1ccc2c(c1)OCO2`, the INHIBITION came out at -22.9%. As for `CCn1nc(C)c2nc(C(C)C)nc(NC)c21`, the figure is 16.8%. Then `Cc1ccccc1C1(CNC(=O)c2cccc(S(C)(=O)=O)c2)CC1`, with -8.22%. As for `NC(=O)c1cnn2c(C3CCCN(C4CCOCC4)C3)ccnc12` (stereo not drawn), the figure is 10.51%; as for `CCc1[nH]c2c(CNc3cncc(C(=O)N(C)C)n3)cc(F)cc2c1C`, 47.2%; as for `O=C(Cc1ccc(O)cc1)N1CCCC(O)(CN2CCOCC2)CC1` (stereo not drawn), 30.4%. Consider `O=C(c1ccnnc1)N1C[C@@H]2CN(c3ncccn3)C[C@@H]2C1`, for which the INHIBITION was 21.7%. Then `CCc1ccc(CN2CC[C@H]3[C@H]2CC(=O)N3Cc2cccc(C)n2)o1`, with 30.9%; and `Cc1oc(-c2ccco2)nc1CN1CCCC(Cn2cncn2)C1` (stereo not drawn), with -97.8%; and `COCCN(Cc1ccccn1)C(=O)CC1OCCc2ccsc21` (stereo not drawn), with 58.2%. Then `CC(C)N(CC(=O)Nc1cccc(C(=O)N(C)C)c1)C1CC1`, with -0.614%; and `CCC(CC)c1nnc(NC(=O)NC(C)Cn2cccn2)s1` (stereo not drawn), with 27.4%; and `c1cc(-c2cscn2)cc(N2CCC(NCCc3cccs3)CC2)c1`, with 75.5%. Then `CCn1cnnc1CNC(=O)N(C)Cc1ccc2c(c1)OCCO2`, with 30.2%; and `CCc1nnc(CN2CCOC(Cn3cc(C)cn3)C2)o1` (stereo not drawn), with 15.5%; and `COCC(=O)NCCn1nc(-c2cc(C)oc2C)ccc1=O`, with -0.275%. Regarding `O=C(NCc1nnc2n1CCCC2)c1ccc(C2CCCO2)s1` (stereo not drawn), the INHIBITION stood at 59.1%. Regarding `O=C(Nc1ccc(I)cc1C(=O)NCCN1CCOCC1)c1cccs1`, the INHIBITION turned out to be 25.4%. Then `CC(C)(C)C(=O)NCC(=O)NCC1CCCS1` (stereo not drawn), with 91.1%; and `Cc1cc(C)c(CNCC(O)c2ccc(F)c(F)c2)c(C)c1` (stereo not drawn), with -20.3%. As for `CC(=O)N1CC[C@H]2OCC[C@@]2(C(=O)NCCc2ccccn2)C1`, the figure is 3.81%; as for `O=C([C@H]1C[C@H]2OCC[C@H]2N(CCc2ccccc2)C1)N1CCCO1`, 43.9%. As for `CNC(=O)NC(=O)CN(Cc1ccc(C#N)cc1)Cc1cccc(F)c1`, the figure is -0.85%; as for `Cc1nc(CCN)cc(N2CCCN(C(=O)c3ccco3)CC2)n1`, 50.3%; as for `Cc1noc(C(C)C)c1C(=O)NCC1CCCN1Cc1ccccc1` (stereo not drawn), 24.1%. In the case of `COCc1nc(C(=O)NS(=O)(=O)c2cc(Br)ccc2C)cs1`, the INHIBITION was 8.55%. As for `CC(C)NC(=O)CN(C)CC(=O)Nc1ccnn1C(C)C1CC1` (stereo not drawn), the figure is -164%.
